# Measured values taken from PubChem BioAssay (NCATS).
# “And” between values parts separate entries of the source, which are not always exact repeats. Equal values may be shown once. Values without a mark were called inactive. For some assays here: Results with a measured potency or affinity are listed apart. The source made the active and inactive calls.
# Key:
# [1] = Ebola virus entry assay, green fluorescence channel
# [2] = Ebola virus entry assay, blue channel fluorescence
# Wherever efficacy is given: 0% is about no effect.
SMILES,efficacy [1],AC50 [2],outcome [2]
O[C@@H](c1cc(C(F)(F)F)nc2c(C(F)(F)F)cccc12)[C@H]1CCCCN1,-219%,7.94 µM (active),–
C#C[C@]1(O)CC[C@H]2[C@@H]3CCC4=Cc5oncc5C[C@]4(C)[C@H]3CC[C@@]21C,22.7%,–,inactive
CCCNC(=O)NS(=O)(=O)c1ccc(Cl)cc1,-18.6%,–,inactive
Clc1ccc(C(c2ccccc2Cl)C(Cl)Cl)cc1 (stereo unspecified),-31.8%,–,inactive
CC(C)(C)NC(=O)[C@@H]1CN(Cc2cccnc2)CCN1C[C@@H](O)C[C@@H](Cc1ccccc1)C(=O)N[C@H]1c2ccccc2C[C@H]1O,-17.5%,–,inactive
CC(C)C[C@H](NC(=O)[C@H](Cc1ccccc1)NC(=O)c1cnccn1)B(O)O,-28.6%,–,inactive
O=C(C1CCCCC1)N1CC(=O)N2CCc3ccccc3C2C1 (stereo unspecified),43.7%,–,inactive
CC(C)(C)C(=O)OCOP(=O)(COCCn1cnc2c(N)ncnc21)OCOC(=O)C(C)(C)C,-17.9%,–,inactive
CCC1(c2ccccc2)C(=O)NCNC1=O,-13.6%,–,inactive
CC(=O)N(O)CCCCCNC(=O)CCC(=O)N(O)CCCCCNC(=O)CCC(=O)N(O)CCCCCN,-19.8%,–,inactive
N[C@@H](C(=O)N[C@@H]1C(=O)N2C(C(=O)O)=C(Cl)CS[C@H]12)c1ccccc1,26%,–,inactive
Fc1ccc([C@@H]2CCNC[C@H]2COc2ccc3c(c2)OCO3)cc1,101%,5.62 µM (active),–
Cc1cnc(C(=O)NCCc2ccc(S(=O)(=O)NC(=O)NC3CCCCC3)cc2)cn1,-14.5%,–,inactive
CS(=O)(=O)CCNCc1ccc(-c2ccc3ncnc(Nc4ccc(OCc5cccc(F)c5)c(Cl)c4)c3c2)o1,108%,–,inactive
CCC1C(=O)OCC1Cc1cncn1C (stereo unspecified),-25.5%,–,inactive
CCCc1cc(=O)[nH]c(=S)[nH]1,10.6%,–,inactive
NS(=O)(=O)c1cc2c(cc1C(F)(F)F)NCNS2(=O)=O,-34.5%,–,inactive
CC(C)NCC(O)c1ccc(O)c(O)c1 (stereo unspecified),-9.56%,–,inactive
CN1CCN(C2=Nc3ccccc3Oc3ccc(Cl)cc32)CC1,112%,–,inactive
CC[C@]1(O)C[C@@H]2CN(CCc3c([nH]c4ccccc34)[C@@](C(=O)OC)(c3cc4c(cc3OC)N(C)[C@H]3[C@@](O)(C(=O)OC)[C@H](OC(C)=O)[C@]5(CC)C=CCN6CC[C@]43[C@@H]65)C2)C1,-50.1% and 54.6%,0.0009 µM (active),–
COC(=O)C1=C(C)NC(C)=C(C(=O)OCCN(C)Cc2ccccc2)C1c1cccc([N+](=O)[O-])c1 (stereo unspecified),-75%,–,inactive
CNC1(C)C2CCC(C2)C1(C)C (stereo unspecified),20.8%,–,inactive
CN/C(=C\[N+](=O)[O-])NCCSCc1ccc(CN(C)C)o1,-12.5%,–,inactive
COc1cc(Cc2cnc(N)nc2N)cc(OC)c1OC,-22.6%,–,inactive
C[C@H]1O[C@H](O[C@H]2[C@H](O)[C@@H](O)[C@@H](O[C@H]3[C@H](O)[C@@H](O)[C@H](O)O[C@@H]3CO)O[C@@H]2CO)[C@H](O)[C@@H](O)[C@@H]1N[C@H]1C=C(CO)[C@@H](O)[C@H](O)[C@H]1O,9.72%,–,inactive

SMILES,efficacy [1],AC50 [2],outcome [2]
Cc1nc(Nc2ncc(C(=O)Nc3c(C)cccc3Cl)s2)cc(N2CCN(CCO)CC2)n1,82.9%,–,inactive
O=C1CCc2ccc(OCCCCN3CCN(c4cccc(Cl)c4Cl)CC3)cc2N1,-27%,–,inactive
NC(=O)NO,10%,–,inactive
CN(C)CCc1c[nH]c2ccc(CS(=O)(=O)N3CCCC3)cc12,-14.5%,–,inactive
Cc1nc2n(c(=O)c1CCN1CCC(c3noc4cc(F)ccc34)CC1)CCC[C@H]2O,18.4%,–,inactive
CC(=O)OCC(CCn1cnc2cnc(N)nc21)COC(C)=O,17.3%,–,inactive
CC1(C)S[C@@H]2[C@H](NC(=O)Cc3ccccc3)C(=O)N2[C@H]1C(=O)O (tested in a mixture with another compound),-23.1%,–,inactive
Cc1ccccc1N1C(=O)c2cc(S(N)(=O)=O)c(Cl)cc2NC1C (stereo unspecified),25.2%,–,inactive
CN(C)C(=O)C(CCN1CCC(O)(c2ccc(Cl)cc2)CC1)(c1ccccc1)c1ccccc1,-226%,11.2 µM (active),–
CC(c1cc2ccccc2s1)N(O)C(N)=O (stereo unspecified),-17.4%,–,inactive
CCN1CCN(C(=O)N[C@@H](C(=O)N[C@@H]2C(=O)N3C(C(=O)O)=C(CSc4nnnn4C)CS[C@H]23)c2ccc(O)cc2)C(=O)C1=O,-23.3%,–,inactive
O=C1Nc2ccc(Cl)cc2[C@@](C#CC2CC2)(C(F)(F)F)O1,-11.3%,–,inactive
Nc1ncn([C@@H]2O[C@H](CO)[C@@H](O)[C@H]2O)c(=O)n1,-20.9%,–,inactive
Nc1nc2c(ncn2COC(CO)CO)c(=O)[nH]1,-13.6%,–,inactive
COc1cc2ncnc(Nc3ccc(F)c(Cl)c3)c2cc1OCCCN1CCOCC1,41.5%,15.8 µM (active),–
Nc1nc(=S)c2[nH]cnc2[nH]1,-27.5%,–,inactive
CC(C)c1c(C(=O)Nc2ccccc2)c(-c2ccccc2)c(-c2ccc(F)cc2)n1CC[C@@H](O)C[C@@H](O)CC(=O)O,32.2%,–,inactive
CC1(C)S[C@@H]2[C@H](NC(=O)C(C(=O)O)c3ccccc3)C(=O)N2[C@H]1C(=O)O (stereo partly specified),26%,–,inactive
NCCCC(O)(P(=O)(O)O)P(=O)(O)O,11.2%,4.47 µM (active),–
O=C1Cc2cc(CCN3CCN(c4nsc5ccccc45)CC3)c(Cl)cc2N1,34%,–,inactive
c1cnc2cc3c(cc2n1)C1CNCC3C1,-29.9%,–,inactive
CNCCC(Oc1ccc(C(F)(F)F)cc1)c1ccccc1 (stereo unspecified),-180%,14.1 µM (active),–
Cc1ccc(C)c(OCCCC(C)(C)C(=O)O)c1,-13.5%,–,inactive
Nc1cc(-c2ccncc2)c[nH]c1=O,26.8%,–,inactive
CCC(C)n1ncn(-c2ccc(N3CCN(c4ccc(OC[C@H]5CO[C@](Cn6cncn6)(c6ccc(Cl)cc6Cl)O5)cc4)CC3)cc2)c1=O (stereo partly specified),13.1%,5.01 µM (active),–

SMILES,efficacy [1],AC50 [2],outcome [2]
C[C@@H](O)[C@H]1C(=O)N2C(C(=O)O)=C(S[C@@H]3CN[C@H](C(=O)N(C)C)C3)[C@H](C)[C@H]12,17.9%,–,inactive
C[N+]1(C)CCC(OC(=O)C(O)(c2ccccc2)C2CCCC2)C1 (stereo unspecified),28.8%,–,inactive
CN(C)CCOC(c1ccc(Cl)cc1)c1ccccn1 (stereo unspecified),34.3%,–,inactive
C=C1C[C@@H]2[C@H](CC[C@]3(C)C(=O)CC[C@@H]23)[C@@]2(C)C=CC(=O)C=C12,112%,–,inactive
O=C1c2c(O)ccc(O)c2C(=O)c2c(NCCNCCO)ccc(NCCNCCO)c21,-106%,5.01 µM (active),–
O=C1OCCN1/N=C/c1ccc([N+](=O)[O-])o1,18%,–,inactive
CN1CCN(CCCN2c3ccccc3Sc3ccc(Cl)cc32)CC1,-144%,–,inactive
COc1c(C)c2c(c(O)c1C/C=C(\C)CCC(=O)O)C(=O)OC2,11.2%,–,inactive
CCc1ccc(CCOc2ccc(CC3SC(=O)NC3=O)cc2)nc1 (stereo unspecified),52.6%,–,inactive
C[C@H]1[C@H](NC(=O)/C(=N/OC(C)(C)C(=O)O)c2csc(N)n2)C(=O)N1S(=O)(=O)O (stereo in doubt),16.2%,–,inactive
O=c1n(CCCN2CCN(c3cccc(Cl)c3)CC2)nc2ccccn12,33.5%,–,inactive
CN(CCOc1ccc(CC2SC(=O)NC2=O)cc1)c1ccccn1 (stereo unspecified),-12.2%,–,inactive
O=C1c2cccc3c2[C@H](CCC3)CN1[C@@H]1CN2CCC1CC2,37.7%,–,inactive
COC(=O)Nc1nc2ccc(C(=O)c3ccccc3)cc2[nH]1,81.3%,5.62 µM (active),–
CC1(C)O[C@@H]2[C@@H](CO[C@@]3(COS(N)(=O)=O)OC(C)(C)O[C@@H]23)O1,-13.6%,–,inactive
Cc1onc(-c2ccccc2Cl)c1C(=O)N[C@@H]1C(=O)N2[C@@H]1SC(C)(C)[C@@H]2C(=O)O,13.5%,–,inactive
O[C@@H]1CO[C@H]2[C@@H]1OC[C@@H]2O,15.8%,–,inactive
COc1cc(C(=O)NCc2ccc(OCCN(C)C)cc2)cc(OC)c1OC,33.3%,–,inactive
COCCCOc1cc(C[C@@H](C[C@H](N)[C@@H](O)C[C@H](C(=O)NCC(C)(C)C(N)=O)C(C)C)C(C)C)ccc1OC,31.8%,–,inactive
Cc1ccsc1C(=CCCN1CCC[C@@H](C(=O)O)C1)c1sccc1C,57.2%,–,inactive
CCOc1ccccc1OCCN[C@H](C)Cc1ccc(OC)c(S(N)(=O)=O)c1,-10.5%,–,inactive
CN(C)CC[C@@H](c1ccc(Br)cc1)c1ccccn1,34.2%,–,inactive
C=C(c1ccc(C(=O)O)cc1)c1cc2c(cc1C)C(C)(C)CCC2(C)C,22.5%,–,inactive
